# Several values for one entry are separate records, joined by “and”; a condition that tells them apart may be missing. Identical values can stand only once. Activity calls are given as the source filed them.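 The calls were made as follows, unless noted: active = thallium flux through the channel raised or lowered by more than 3 SD from vehicle-only wells, actives on both sides; inactive = the rest.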
# Legend:
# [1] = Wnt pathway potentiators raising nuclear beta-catenin – imaging, WNT3A-conditioned medium, mouse C2C12, NPC library, primary screen (AID 1117326; in the data active = nuclear beta-catenin stimulation mostly above about 4.2%, no sharp cut-off; inactive = mostly below about 10%); settings: stronger effect = higher value
# [2] = stimulators of insulin release from INS-1E, primary screen, cell-based, 5 mM glucose, NPC library (AID 1117329;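 active = compound raises insulin release from rat beta cells at 5 mM glucose, no numeric limit stated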); settings: rat INS-1E insulin secretion, at 10 µM, stronger effect = higher value
# [3] = growth inhibition of GSK3B-pretreated HCT116 cells – cell-based, CellTiter-Glo, 0.2 to 20 µM (AID 1117336;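 active = compounds lowering colon cancer cell viability after pretreatment blocking the GSK3B kinase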); settings: HCT116 viability after GSK3B inhibitor, at 20 µM, stronger effect = higher value
# [4] = inhibition of endothelial tube formation, primary screen, imaging, VEGF stimulated, CD31 staining, tube area, NPC library (AID 1117340;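 active = compound that reduces growth-factor-driven endothelial tube area in a mixed cell culture, no cutoff stated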); settings: VEGF-stimulated ADSC/ECFC co-culture, at 10 µM, stronger effect = higher value
# [5] = GLP1 release stimulators, primary, NCI-H716, NPC library (AID 1117341;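 active = compound raises GLP1 secretion from the human gut endocrine cells, with no numeric limit stated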); settings: NCI-H716 cells, at 10 µM, stronger effect = higher value
# [6] = HCT116 colon cancer cell growth inhibition, primary screen, CellTiter-Glo luminescence, NPC library (AID 1117342;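 active = compounds that lower survival of HCT116 colon cancer cells in the luminescence readout, no numeric limit stated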); settings: at 20 µM (top of the series)
# [7] = reduced SW480 viability measured with CellTiter-Glo, NPC library, primary (AID 1117343;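 active = compounds that lower viability of the colon cancer cells in the luminescence readout, with no numeric limit stated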); settings: CellTiter-Glo luminescence; at 20 µM (top of the series)
# [8] = NPC library primary testing for decreased DLD-1 cell viability via CellTiter-Glo (AID 1117346;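 active = compounds that lower survival of DLD-1 colon cancer cells in the luminescence readout, no cutoff given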); settings: DLD-1 viability, CellTiter-Glo luminescence; at 20 µM (top of the series)
# [9] = target: 6-phosphogluconate dehydrogenase, decarboxylating (Homo sapiens) (UniProt P52209); assay: inhibition of human phosphogluconate dehydrogenase – biochemical, recombinant enzyme, NADPH absorbance, primary screen (AID 1159550;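 active = at least 20% inhibition of 6-phosphogluconate dehydrogenase activity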); settings: recombinant 6PGD, NADPH absorbance 341 nm; at 10 µM; stronger effect = higher value
# [10] = modulation of C. elegans fzo-1 (AID 1259413; call rule not given here;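 also: fzo-1 mutant C. elegans worms in liquid wells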); settings: C. elegans fzo-1 modulator screen, mean read-out; stronger effect = higher value
# [11] = EMT-state selective cytotoxicity in co-culture – imaging, PC-3E GFP, TEM4-18 mCherry, primary screen (AID 1345086;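 active = compounds killing one labelled cell type while sparing the other, by normalised counts and ratio limits, not self-fluorescent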;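 as to all read-outs here: cells exposed to compound for 72 h before imaging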;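 as to red/green cell ratio (normalised): normalised mesenchymal count divided by normalised epithelial count so high means epithelial killing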); settings: PC-3E GFP / TEM4-18 mCherry co-culture, imaging cell counts, at 1 µM; for red/green cell ratio (normalised): actives lie on both sides, counts scaled to control wells, 1 = unselective
# [12] = MELAS cybrid and Rieske KO viability enhancers – cell-based, MELAS cybrids, Rieske KO mouse fibroblasts, CellTiter-Glo, primary screen (AID 1508586;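 active = mean z-score across replicates of 1.96 or higher in either the MELAS or the Rieske mutant cell line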;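 also: z relative to plate mean and SD of compound and empty wells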); settings: low glucose
# [13] = target: NAD(+) hydrolase SARM1 (Homo sapiens) (UniProt Q6SZW1); assay: blocking NAD cleavage by SARM1 SAM-TIR – cell lysate, NAD-Glo luminescence (AID 1508614;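 active = compound whose remaining NAD level is above about 45 nM, limit read from the data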;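 also: higher remaining NAD means stronger inhibition of SARM1 NADase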); settings: SAM-TIR HEK293T lysate NADase, at 1 µM, stronger effect = higher value
# [14] = growth inhibition, single agents and combos, ICB984, cell-based, cisplatin or BGB combos, synergistic combos for chromothripsis tumors (AID 1671451; call rule not given here;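 also: cells exposed for 96 hours before readout; 0% = vehicle DMSO and 100% = killing by high DMSO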); settings: ICB984 medulloblastoma cells, drug combinations, stronger effect = higher value
# F380Y = assay: BK channel mutant inhibitors and activators – cell-based, U2OS BacMam, thallium flux, beta subunits, selectivity assay, profiling panel (AID 1259406); settings: U2OS BacMam BK variants, at 30 µM;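 also: initial slope of Thallos dye fluorescence rise after thallium is added; log ratio against the mean of 0.3% DMSO vehicle wells on the same plate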
# F380Y/beta1 = assay: as above; settings: U2OS BacMam BK variants, at 30 µM
# F380Y/beta2Delta = assay: as above; settings: U2OS BacMam BK variants, at 30 µM
# F380Y/beta4 = assay: as above; settings: U2OS BacMam BK variants, at 30 µM
# [15] = target: Mitogen-activated protein kinase 7 (Homo sapiens) (UniProt Q13164); assay: Gal4-ERK5 driven luciferase induction – cell-based, HTS, primary screen (AID 1508626;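 active = luciferase signal above three times the same-plate solvent-only control wells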;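 also: luciferase driven by Gal4-ERK5 fusion binding five Gal4 sites before minimal TATA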); settings: HeLa Gal4-ERK5 transactivation, 18 h, at 5 µM, stronger effect = higher value
# [16] = measured here: epithelial PC-3E GFP cell survival
# [17] = measured here: mesenchymal TEM4-18 mCherry cell survival
# [18] = MELAS cybrid survival, CellTiter-Glo 48 h, stronger effect = higher value
# [19] = Rieske KO mouse fibroblast survival, CellTiter-Glo 72 h
# [20] = measured here: 5 uM single agent, at 5 µM
# Chain of NAD(+) hydrolase SARM1 (Homo sapiens) (Q6SZW1 whole entry, looked up): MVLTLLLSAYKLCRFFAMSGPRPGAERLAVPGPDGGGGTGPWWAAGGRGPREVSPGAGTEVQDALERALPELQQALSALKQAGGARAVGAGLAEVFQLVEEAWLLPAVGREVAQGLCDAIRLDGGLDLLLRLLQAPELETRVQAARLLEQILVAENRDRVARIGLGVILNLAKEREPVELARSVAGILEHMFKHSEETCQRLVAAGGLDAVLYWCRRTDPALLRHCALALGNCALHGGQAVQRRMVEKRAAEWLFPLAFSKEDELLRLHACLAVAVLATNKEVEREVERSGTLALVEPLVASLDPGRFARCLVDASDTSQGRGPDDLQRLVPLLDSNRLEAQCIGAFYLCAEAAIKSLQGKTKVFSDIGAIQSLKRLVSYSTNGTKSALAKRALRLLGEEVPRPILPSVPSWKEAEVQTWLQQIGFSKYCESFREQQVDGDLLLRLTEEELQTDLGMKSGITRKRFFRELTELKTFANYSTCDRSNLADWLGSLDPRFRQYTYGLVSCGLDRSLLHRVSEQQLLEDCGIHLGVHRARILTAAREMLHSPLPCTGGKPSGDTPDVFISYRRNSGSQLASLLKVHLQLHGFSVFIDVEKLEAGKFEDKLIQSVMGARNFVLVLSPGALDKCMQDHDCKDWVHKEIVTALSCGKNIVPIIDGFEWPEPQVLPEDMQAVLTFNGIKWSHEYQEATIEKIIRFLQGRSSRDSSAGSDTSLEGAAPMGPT
# Chain of 6-phosphogluconate dehydrogenase, decarboxylating (Homo sapiens) (P52209 whole entry, looked up): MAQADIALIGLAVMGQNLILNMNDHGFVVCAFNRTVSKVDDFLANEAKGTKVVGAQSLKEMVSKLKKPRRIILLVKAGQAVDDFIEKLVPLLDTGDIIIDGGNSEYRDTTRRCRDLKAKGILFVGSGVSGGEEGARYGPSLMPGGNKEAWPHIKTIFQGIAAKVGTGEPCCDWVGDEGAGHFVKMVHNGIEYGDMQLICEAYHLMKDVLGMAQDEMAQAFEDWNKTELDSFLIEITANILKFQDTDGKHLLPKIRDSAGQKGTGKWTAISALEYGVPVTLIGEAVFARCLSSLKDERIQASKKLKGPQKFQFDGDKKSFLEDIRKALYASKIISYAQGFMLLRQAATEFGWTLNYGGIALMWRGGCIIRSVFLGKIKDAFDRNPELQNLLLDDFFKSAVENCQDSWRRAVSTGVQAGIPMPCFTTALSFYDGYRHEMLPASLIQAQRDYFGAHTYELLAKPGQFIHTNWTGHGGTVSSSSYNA
# Chain of Mitogen-activated protein kinase 7 (Homo sapiens) (Q13164 whole entry, looked up, the tested form may be a part): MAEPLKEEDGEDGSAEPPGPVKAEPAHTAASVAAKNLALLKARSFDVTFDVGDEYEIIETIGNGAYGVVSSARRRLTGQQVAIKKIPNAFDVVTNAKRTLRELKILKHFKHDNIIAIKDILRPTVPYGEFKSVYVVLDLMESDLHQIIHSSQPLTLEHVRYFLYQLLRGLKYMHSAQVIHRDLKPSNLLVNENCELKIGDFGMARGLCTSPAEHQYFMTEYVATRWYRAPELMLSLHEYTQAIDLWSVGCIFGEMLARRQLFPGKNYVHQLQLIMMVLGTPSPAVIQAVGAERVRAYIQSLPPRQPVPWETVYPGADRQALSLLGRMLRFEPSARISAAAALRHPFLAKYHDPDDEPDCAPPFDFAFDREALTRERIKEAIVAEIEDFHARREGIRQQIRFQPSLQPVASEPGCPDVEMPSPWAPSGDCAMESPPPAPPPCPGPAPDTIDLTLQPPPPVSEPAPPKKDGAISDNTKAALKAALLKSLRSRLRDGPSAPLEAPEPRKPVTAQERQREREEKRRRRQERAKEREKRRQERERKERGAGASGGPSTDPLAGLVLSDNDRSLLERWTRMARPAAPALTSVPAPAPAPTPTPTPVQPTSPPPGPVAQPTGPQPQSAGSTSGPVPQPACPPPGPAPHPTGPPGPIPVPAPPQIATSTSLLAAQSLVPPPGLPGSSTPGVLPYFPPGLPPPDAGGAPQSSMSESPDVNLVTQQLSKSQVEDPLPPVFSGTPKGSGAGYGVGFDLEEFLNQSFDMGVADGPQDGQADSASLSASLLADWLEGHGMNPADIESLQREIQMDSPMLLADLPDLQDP
smiles,measurement,setting,value
O=C(O)CCCc1ccccc1,nuclear beta-catenin stimulation,[1]; at 10 µM,0.2% (inactive)
same,nuclear beta-catenin stimulation,"[1]; stimulation, at 2 µM",0.9%
same,insulin secretion stimulation,[2],1.8% (inactive)
same,viability decrease,[3],-6.2% (inactive)
same,tube area decrease,[4],-15% (inactive)
same,GLP1 secretion stimulation,[5],-1.1% (inactive)
same,inhibition of viability,[6],0.1% (inactive)
same,viability decrease (inhibition),[7],12.5% (inactive)
same,viability decrease (inhibition),[8],-3.9% (inactive)
same,inhibition,[9],-10% (inactive)
same,mean signal,[10],232 (inactive)
same,red/green cell ratio (normalised),[11],1 (inactive)
same,normalised cell number,[11]; [16],1.12
same,normalised cell number,[11]; [17],1.11
same,z-score,[12]; [18],-0.2 (inactive) and -0.108 (inactive)
same,z-score,[12]; [19],-0.148 and -0.948
same,remaining NAD,[13],10 nM (inactive)
same,inhibition,"[14]; BGB IC20 combo, at 0.005 µM",-2.57%
same,inhibition,"[14]; BGB IC40 combo, at 0.005 µM",-13.4%
same,inhibition,"[14]; BGB IC40 combo, at 0.05 µM",6.23%
same,inhibition,[14]; at 0.5 µM,-32.1% (inactive)
same,inhibition,"[14]; cisplatin combo, at 0.05 µM",3.61%
same,inhibition,"[14]; cisplatin combo, at 0.5 µM",-38.8%
same,inhibition,"[14]; cisplatin combo, at 5 µM",-20.8%
same,inhibition,[14]; [20],-6.76%
same,log fold change Tl+ flux,F380Y,0.0311 (inactive)
same,log fold change Tl+ flux,F380Y/beta1,0.0211 (inactive)
same,log fold change Tl+ flux,F380Y/beta2Delta,-0.00447 (inactive)
same,log fold change Tl+ flux,F380Y/beta4,0.0283 (inactive)
CCCc1nc2c(C)cc(-c3nc4ccccc4n3C)cc2n1Cc1ccc(-c2ccccc2C(=O)O)cc1,nuclear beta-catenin stimulation,[1]; at 10 µM,3.7% (inactive)
same,nuclear beta-catenin stimulation,"[1]; stimulation, at 2 µM",1.8%
same,insulin secretion stimulation,[2],-0.5% (inactive)
same,viability decrease,[3],-22.6% (inactive)
same,tube area decrease,[4],8% (inactive)
same,GLP1 secretion stimulation,[5],1.1% (inactive)
same,inhibition of viability,[6],42% (inactive)
same,viability decrease (inhibition),[7],94.1% (active)
same,viability decrease (inhibition),[8],36.3% (inactive)
same,inhibition,[9],2.16% (inactive)
same,mean signal,[10],236 (inactive)
same,red/green cell ratio (normalised),[11],0.63 (inactive)
same,normalised cell number,[11]; [16],1.26
same,normalised cell number,[11]; [17],0.8
same,z-score,[12]; [18],-0.258 (inactive) and 0.956 (inactive) and -0.424 (inactive)
same,z-score,[12]; [19],0.516 and 0.961 and -0.332
same,remaining NAD,[13],10 nM (inactive)
same,luciferase signal,[15],96 AU (inactive)
same,log fold change Tl+ flux,F380Y,-0.0745 (inactive)
same,log fold change Tl+ flux,F380Y/beta1,0.00163 (inactive)
same,log fold change Tl+ flux,F380Y/beta2Delta,0.025 (inactive)
same,log fold change Tl+ flux,F380Y/beta4,-0.000976 (inactive)
CC1COc2c(N3CCN(C)CC3)c(F)cc3c(=O)c(C(=O)O)cn1c23 (stereo unspecified),nuclear beta-catenin stimulation,[1]; at 10 µM,-0.3% (inactive)
same,nuclear beta-catenin stimulation,"[1]; stimulation, at 2 µM",-0.9%
same,insulin secretion stimulation,[2],3.4% (inactive)
same,viability decrease,[3],14.4% (inactive)
same,tube area decrease,[4],-15.9% (inactive)
same,GLP1 secretion stimulation,[5],2.5% (inactive)
same,inhibition of viability,[6],0.4% (inactive)
same,viability decrease (inhibition),[7],-9.6% (inactive)
same,viability decrease (inhibition),[8],-8.7% (inactive)
same,inhibition,[9],0.495% (inactive)
same,mean signal,[10],237 (inactive)
same,red/green cell ratio (normalised),[11],0.96 (inactive) and 1.29 (inactive)
same,normalised cell number,[11]; [16],1.1 and 0.91
same,normalised cell number,[11]; [17],1.06 and 1.18
same,z-score,[12]; [18],-0.837 (inactive) and -0.951 (inactive) and -0.349 (inactive)
same,z-score,[12]; [19],-0.0297 and -0.43 and -0.633
same,remaining NAD,[13],10 nM (inactive)
same,luciferase signal,[15],60 AU (inactive)
same,inhibition,"[14]; BGB IC20 combo, at 0.005 µM",-17.9% and -25.7% and 9.81%
same,inhibition,"[14]; BGB IC40 combo, at 0.005 µM",-33.2% and -21.8% and -24%
same,inhibition,"[14]; BGB IC40 combo, at 0.05 µM",-26.1% and 10.2% and -18.3%
same,inhibition,[14]; at 0.5 µM,-27.6% (inactive) and 4.56% (inactive) and -22.5% (inactive)
same,inhibition,"[14]; cisplatin combo, at 0.05 µM",-29.6% and 10.2% and -23%
same,inhibition,"[14]; cisplatin combo, at 0.5 µM",-35.8% and -11.2% and -26.4%
same,inhibition,"[14]; cisplatin combo, at 5 µM",-56.5% and 3.02% and -28.7%
same,inhibition,[14]; [20],-20% and 15.7% and -1.17%
same,log fold change Tl+ flux,F380Y,0.0183 (inactive)
same,log fold change Tl+ flux,F380Y/beta1,-0.00501 (inactive)
same,log fold change Tl+ flux,F380Y/beta2Delta,0.0472 (inactive)
same,log fold change Tl+ flux,F380Y/beta4,0.0067 (inactive)

# From PubChem BioAssay
